Unmarked numbers belong to inactive results. Calls come from the whole dose curve; as a rule, active = well fitted activation curve with a large enough effect; inconclusive = small, poorly fitted or top-dose-only effect; inactive = flat fitted curve, though single readings scatter.
Test: Confirmation and Secondary Assay for Modulators of Hemoglobin Beta Chain Splicing at IVS2 705 locus (AID 930);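 note: HeLa cells stably expressing the EGFP-705 splicing reporter; GFP fluorescence per well restored by corrected splicing of the IVS2-705 intron in EGFP; % of control where 0% means no effect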
Settings: HeLa EGFP-705 splicing reporter, GFP fluorescence, 48 h; series mostly up to 46.1 µM; activation: at the top concentration
Summary of the method: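 Per-well GFP, captured at 1 x 8 µm resolution with 488 nm excitation, served as the read-out for HeLa EGFP-705 cells incubated 2 days with test compound versus DMSO.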

Row | Structure (SMILES) | activation
1 | COc1ccc2ccc(=O)oc2c1CC=C(C)C | 0.269% [at 38.3 µM]
2 | COc1ccnc(CS(=O)c2nc3ccc(OC(F)F)cc3[nH]2)c1OC (stereo not given) | 1.12%
3 | CC1(C)OC2CC3C4CC(F)C5=CC(=O)C=CC5(C)C4C(O)CC3(C)[C@]2(C(=O)CO)O1 (stereo not given in full) | 0.535%
4 | O=C1C(CCC(O)c2ccc(F)cc2)C(c2ccc(O)cc2)N1c1ccc(F)cc1 (stereo not given) | 1.93%
5 | NCC1CCC(C(=O)O)CC1 (stereo not given) | 0.725%
6 | Cc1cc2nc3c(=O)[nH]c(=O)nc-3n(CC(O)C(O)C(O)CO)c2cc1C (stereo not given) | 24.7%
7 | CCC(c1ccc(O)cc1)C(CC)c1ccc(O)cc1 (stereo not given) | -0.0344%
8 | CS(=O)(=O)c1ccc(C2=C(c3ccccc3)C(=O)OC2)cc1 | 3.25%
9 | CC(NCCc1ccc(O)cc1)C(O)c1ccc(O)cc1 (stereo not given) | 1.31%
10 | OC(c1cc(C(F)(F)F)nc2c(C(F)(F)F)cccc12)C1CCCCN1 (stereo not given) | 1.21%

From PubChem BioAssay (NCATS)
